Experimental data published in the supplement of paper PMC10681739.

Key:
ETS1 [1] = target: T1, ETS1 (UniProt P14921); assay: ETS1 binding intensity (PBM fluorescence), ETS1 alone (arbitrary fluorescence units); higher = stronger binding; conditions: ETS1 concentration 1 nM; RUNX1 concentration 0 nM
T1 sequence: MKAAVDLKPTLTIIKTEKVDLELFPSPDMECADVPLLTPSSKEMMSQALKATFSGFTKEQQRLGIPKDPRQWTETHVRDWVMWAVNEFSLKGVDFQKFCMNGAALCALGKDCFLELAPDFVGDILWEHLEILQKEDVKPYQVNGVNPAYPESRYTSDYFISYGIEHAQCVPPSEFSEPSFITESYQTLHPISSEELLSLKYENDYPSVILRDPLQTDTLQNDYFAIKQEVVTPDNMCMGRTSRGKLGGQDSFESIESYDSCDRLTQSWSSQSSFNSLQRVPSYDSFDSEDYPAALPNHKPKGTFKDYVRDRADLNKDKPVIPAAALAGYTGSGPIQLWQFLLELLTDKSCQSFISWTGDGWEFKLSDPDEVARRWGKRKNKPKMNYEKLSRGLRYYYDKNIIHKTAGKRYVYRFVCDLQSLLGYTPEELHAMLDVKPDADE

RUNX1 [2] = target: RUNX1 (UniProt Q01196); assay: RUNX1 binding intensity (PBM fluorescence), RUNX1 alone (arbitrary fluorescence units); higher = stronger binding; conditions: RUNX1 concentration 2 nM; ETS1 concentration 0 nM
Description: (§1)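 Cooperative gcPBM on 36-bp genomic probes with neighbouring ETS1 and RUNX1 sites. Recombinant human RUNX1 (2 nM) was incubated alone or with ETS1 (25 nM) and detected with anti-RUNX1 antibody plus Alexa488 secondary. Values are medians over 4 replicate spots; the RUNX1+ETS1 data were normalised to the RUNX1-only data. The probes sit in constant array flanks that are not printed.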

ETS1 [3] = target: T1, ETS1; assay: ETS1 binding intensity (PBM fluorescence) in presence of RUNX1, normalised to ETS1-only experiment (arbitrary fluorescence units); higher = stronger binding; conditions: ETS1 concentration 1 nM; RUNX1 concentration 25 nM
RUNX1 [4] = target: RUNX1 (UniProt Q01196); assay: RUNX1 binding intensity (PBM fluorescence) in presence of ETS1, normalised to RUNX1-only experiment (arbitrary fluorescence units); higher = stronger binding; conditions: RUNX1 concentration 2 nM; ETS1 concentration 25 nM
Description: as §1
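Throughout, for RUNX1 binding intensity (PBM fluorescence) in presence of ETS1, normalised to RUNX1-only experiment: Full-length recombinant human ETS1 or RUNX1 bound to double-stranded 36-bp genomic probes on microarrays, detected by protein-specific primary antibody and Alexa488 secondary, spot fluorescence as median of four replicate spots.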
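Throughout, for RUNX1 binding intensity (PBM fluorescence), RUNX1 alone: Full-length recombinant human RUNX1 bound to double-stranded 36-bp genomic probes on a high-density microarray, scored as Alexa488 fluorescence per spot via anti-RUNX1 antibody, median of four replicate spots.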

Sequence of RUNX1 (Q01196 whole entry): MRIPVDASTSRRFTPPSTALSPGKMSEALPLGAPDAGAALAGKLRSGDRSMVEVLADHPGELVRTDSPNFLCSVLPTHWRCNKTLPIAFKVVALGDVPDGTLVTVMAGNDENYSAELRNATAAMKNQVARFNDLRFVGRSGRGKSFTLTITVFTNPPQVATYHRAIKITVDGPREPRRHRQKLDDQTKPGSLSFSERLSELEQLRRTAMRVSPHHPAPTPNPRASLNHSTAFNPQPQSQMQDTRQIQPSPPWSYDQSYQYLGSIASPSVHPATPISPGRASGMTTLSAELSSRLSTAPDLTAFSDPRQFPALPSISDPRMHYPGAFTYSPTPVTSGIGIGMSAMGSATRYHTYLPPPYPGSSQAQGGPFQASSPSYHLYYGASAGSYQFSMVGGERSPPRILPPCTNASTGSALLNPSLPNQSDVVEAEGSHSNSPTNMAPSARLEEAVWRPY

Row | Sequence | ETS1 binding intensity (ETS1 [1]) | RUNX1 binding intensity (RUNX1 [2]) | ETS1 binding intensity (ETS1 [3]) | RUNX1 binding intensity (RUNX1 [4])
1 | AGCTTGCCGGAAGCTGGTTGTTCGCTGCGGCGACCA | 4100 | 705 | 4380 | 1220
2 | GAGAGAGGCAGGAAGTGTTGTGGTTATTGTTTGAGC | 4710 | 1240 | 24200 | 2210
3 | GGACACAGGCTTCCGCGTTACCGACACCGCGTGGGG | 451 | 837 | 311 | 934
4 | TAAAGAAACAGGATGACTGTGGTTTACTGCGAGCAT | 500 | 830 | 1000 | 1150
5 | CCCCTATATCACAGGATGCCGCAAACTAGTAACAGG | 1610 | 827 | 2210 | 993
6 | AATGATTACCTAACAGGAAAACCACATTGGTCATTT | 1150 | 1180 | 3100 | 1130
7 | ACTATTTTTAGACTTCCCCACCCCGCAGTTTCAAGG | 601 | 1270 | 554 | 1010
8 | CTGCCTTTCCTGCTAGGGTACAAACCACAGCCTTAG | 369 | 1360 | 774 | 1640
9 | CACCCGAACGGAAACACCTGCGGCTGAGGGGAGGGG | 959 | 989 | 1110 | 938
10 | AGGGACCCGGATGTCTGGTCTGCGGCTGCTCCTCTA | 1460 | 756 | 2120 | 1250
11 | TAAATGTTTCCTAAAAGCTCTTTCATAAACCACAGT | 390 | 970 | 669 | 884
12 | AGGTGTACTTTCCGGGTGCAGACCGCGAATGGATCG | 383 | 743 | 534 | 1120
13 | GACTTGGGGGAAGTGGCTTGGTTTGCGTGGTTTCTC | 433 | 952 | 546 | 1060
14 | GGACCCAGCAGAGGATGTGGTTACAGGGCCATGATA | 720 | 836 | 5450 | 2170
